Measured values as given in the supplement of paper PMC10127200.
Where a name gives a salt, the structure may show the parent alone.

Columns and labels:
Assay in all cases: Euclidean distance of Cell Painting phenotypic profile (signed KS, 77 features) to DMSO centroid (dimensionless distance); higher = stronger phenotypic change vs DMSO (phenoactivity)
Settings in all cases: 48 h; 5 or 10 uM (library dependent)
786-O = system: 786-O
Summary of the method: (§1)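 Phenoactivity is computed as Euclidean distance to the median vehicle profile. The profiles, drawn from 77 Harmony features scored as signed Kolmogorov-Smirnov statistics versus same-plate vehicle wells, were corrected for plate position, correlation-weighted and replicate-averaged at the top dose. Stained cells were imaged confocally at 20X (9 fields/well) after 48 h with library compounds at 10 or 5 uM, 0.1% DMSO final, in five cancer lines and a healthy fibroblast line.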

A549 = system: A549
Summary of the method: as §1

DU145 = system: DU145
Summary of the method: as §1

FB = system: FB
Summary of the method: as §1

HEPG2 = system: HEPG2
Summary of the method: as §1

OVCAR4 = system: OVCAR4
Summary of the method: as §1

SMILES | Euclidean distance (786-O) | Euclidean distance (A549) | Euclidean distance (DU145) | Euclidean distance (FB) | Euclidean distance (HEPG2) | Euclidean distance (OVCAR4)
O=C([O-])C(Cl)Cl.[Na+] [Sodium dichloroacetate (DCA)] | 0.79 | 0.753 | 0.544 | 0.681 | 0.496 | 1.4
CC(=O)OCC1=C(C(=O)O)N2C(=O)[C@@H](N)[C@H]2SC1 [7-Aminocephalosporanic acid] | 1.45 | 0.819 | 1.16 | 1 | 0.55 | 0.832
COC(=O)[C@@H](N)CCCNC(=N)N[N+](=O)[O-] | 0.931 | 1.3 | 0.775 | 1.29 | 0.551 | 0.995
COc1cc(-n2c(=S)[nH]c3ccccc3c2=O)c(Cl)cc1Cl [Mdivi-1] | 1.11 | 1.02 | 0.97 | 1.3 | 0.841 | 0.792
CCC1=C[C@H]2CN3CCc4c([nH]c5ccccc45)[C@](C(=O)OC)(C2)[C@H]13 [Catharanthine] | 1.45 | 1.4 | 0.692 | 1.02 | 0.581 | 1.41
CN(C)C(=O)Oc1ccc[n+](C)c1 [Pyridostigmine Bromide] | 0.816 | 0.961 | 0.672 | 0.846 | 0.726 | 0.777
CN1[C@@H]2CC(O)C[C@H]1[C@@H]1O[C@@H]12 (stereo partly specified) [Scopine HCl] | 0.344 | 0.885 | 0.479 | 0.66 | 0.893 | 0.714
CN1CCN(c2nc3ccccc3nc2Cl)CC1 | 0.803 | 1.25 | 1.04 | 0.897 | 0.638 | 1.52
CC[N+](C)(CC)CCOC(=O)C(O)(c1ccccc1)c1ccccc1 [Methylbenactyzine Bromide] | 0.693 | 0.883 | 0.575 | 0.967 | 0.532 | 1.45
O=C(CBr)N1CC([N+](=O)[O-])([N+](=O)[O-])C1 | 0.949 | 1.3 | 0.88 | 0.833 | 0.776 | 0.926
CCCN1CCO[C@@H]2c3cc(O)ccc3OC[C@H]21 | 0.455 | 0.629 | 0.762 | 0.945 | 0.824 | 0.818
N[C@@H]1C[C@H]1c1ccccc1 [Tranylcypromine (2-PCPA) HCl] | 1.2 | 1.52 | 1.36 | 2.02 | 1.47 | 1.76
N#Cc1ccc(N2CCC[C@@H]2[C@@H](O)C(F)(F)F)cc1C(F)(F)F [Ligandrol (LGD-4033. VK-5211)] | 1.52 | 1.1 | 0.95 | 1.1 | 0.87 | 1.15
CC[C@H]1CN2CC[C@H]1C[C@@H]2[C@@H](O)c1ccnc2ccc(OC)cc12 [Hydroquinidine] | 0.75 | 0.791 | 0.64 | 1.18 | 0.881 | 1.23
CCCN1C[C@H](CSC)C[C@@H]2c3cccc4[nH]cc(c34)C[C@H]21 [Pergolide mesylate] | 0.662 | 0.713 | 1.01 | 0.92 | 2.27 | 1.02
C[C@]12CC[C@H](O)C[C@H]1CC[C@@H]1[C@@H]2C[C@@H](O)[C@]2(C)[C@@H](C3=CC(=O)OC3)CC[C@]12O [Digoxigenin] | 6.59 | 5.09 | 7.21 | 3.92 | 3.09 | 5.51
O=[N+]([O-])C(Br)(CO)CO [Bronopol] | 1.36 | 1.03 | 1.02 | 0.825 | 0.735 | 1.59
CC[C@H]1[C@@H]2C[C@H]3[C@@H]4N(C)c5ccccc5[C@]45C[C@@H]([C@@H]2[C@H]5O)N3[C@@H]1O [Ajmaline] | 1.39 | 0.849 | 1.04 | 0.914 | 0.486 | 1.05
CCc1c(C(=O)C(N)=O)c2c(OCC(=O)O)cccc2n1Cc1ccccc1 | 0.933 | 1.14 | 1.33 | 0.633 | 0.812 | 0.982
C#C[C@]1(OC(=O)CCCCCC)CC[C@H]2[C@@H]3CCC4=CC(=O)CC[C@@H]4[C@H]3CC[C@@]21C [Norethisterone Enanthate] | 2.37 | 2.5 | 3.85 | 1.34 | 2.23 | 1.22
NCC1(CC(=O)O)CCCCC1 [Gabapentin HCl] | 0.807 | 0.703 | 0.806 | 0.665 | 0.483 | 0.892
Cc1ccccc1-n1c(CF)nc2ccc(N)cc2c1=O [Afloqualone] | 0.926 | 0.643 | 0.714 | 1.21 | 0.422 | 0.949
CC(NC(C)(C)C)C(=O)c1cccc(Cl)c1 (stereo unspecified) [Amfebutamone HCl] | 1.4 | 1.06 | 0.536 | 1.05 | 0.846 | 1.45

SMILES | Euclidean distance (786-O) | Euclidean distance (A549) | Euclidean distance (DU145) | Euclidean distance (FB) | Euclidean distance (HEPG2) | Euclidean distance (OVCAR4)
C#C[C@]1(O)CC[C@H]2[C@@H]3CCC4=CC(=O)CC[C@]4(C)[C@H]3CC[C@@]21C [Ethisterone] | 1.07 | 0.836 | 1.58 | 0.721 | 0.747 | 1.06
CN1[C@@H]2CC[C@H]1C[C@@H](OC(=O)C(CO)c1ccccc1)C2 (stereo partly specified) [Atropine] | 0.688 | 1.55 | 1.19 | 1 | 2.2 | 1.89
CC(CCc1ccccc1)NC(C)C(O)c1ccc(O)cc1 (stereo unspecified) [Nylidrin Hydrochloride] | 1.45 | 1.2 | 1.38 | 1.11 | 1.29 | 1.34
COC(=O)C1=CCCN(C)C1 [Arecoline] | 0.942 | 1.44 | 0.841 | 1.01 | 0.762 | 0.957
CN1[C@@H]2CC[C@H]1C[C@@H](OC(=O)C(CO)c1ccccc1)C2 (stereo partly specified) [Atropine sulfate monohydrate] | 0.718 | 0.691 | 0.677 | 0.688 | 0.719 | 1.53
C=CC1CN2CCC1CC2C(O)c1ccnc2ccccc12 (stereo unspecified) | 1.34 | 0.884 | 1.11 | 0.875 | 0.638 | 1.13
CC(C)N(CCNC(=O)CN1CCCC1=O)C(C)C [Pramiracetam] | 1.35 | 1.08 | 0.543 | 0.932 | 0.534 | 0.853
CN1CCC(c2c[nH]c3ccc(O)cc23)CC1 | 0.692 | 0.484 | 1.17 | 0.749 | 2.09 | 0.873
COc1ccc2c(c1)[nH]c1c(C)nccc12 [Harmine hydrochloride] | 1.41 | 1.17 | 1.13 | 1.58 | 1.06 | 1.25
CN1[C@@H]2CC[C@H]1C[C@@H](OC(=O)C(CO)c1ccccc1)C2 (stereo partly specified) [Atropine sulfate] | 0.994 | 0.9 | 0.824 | 0.898 | 0.473 | 1.38
COc1cc2c(cc1OC)C1CC(=O)C(CC(C)C)CN1CC2 (stereo unspecified) [Tetrabenazine (Xenazine)] | 0.961 | 1.86 | 0.948 | 1.12 | 1.74 | 1.45
CC(C)(C)c1cc(C=C(C#N)C#N)cc(C(C)(C)C)c1O [Tyrphostin 9] | 3 | 2.48 | 1.41 | 1.32 | 0.766 | 1.95
COc1cc2c(cc1OC)[C@@]13CCN4CC5=CCO[C@H]6CC(=O)N2[C@H]1[C@H]6[C@H]5C[C@H]43 [Brucine sulfate salt hydrate] | 1.36 | 0.862 | 0.987 | 1.47 | 0.722 | 0.846
COC(=O)C1=CCCN(C)C1 [Arecoline HBr] | 0.921 | 0.978 | 1.03 | 1.12 | 0.958 | 1.12
COC[C@H]1OC(=O)c2coc3c2[C@@]1(C)C1=C(C3=O)[C@@H]2CCC(=O)[C@@]2(C)C[C@H]1OC(C)=O [Wortmannin] | 1.37 | 1.06 | 1.2 | 2.24 | 0.655 | 1.14
CCOC(=O)Nc1ccc(NCc2ccc(F)cc2)cc1N [Retigabine 2HCl] | 0.771 | 1.35 | 0.995 | 0.958 | 0.601 | 0.882
CCOc1ccccc1-n1c(C(C)N2CCN(C(=O)COc3ccc(Cl)cc3)CC2)nc2ccccc2c1=O (stereo unspecified) [Erastin] | 3.85 | 1.31 | 1.34 | 3.12 | 1.68 | 2.13
CN(C)C(=O)Oc1cc(OC(=O)N(C)C)cc(C(O)CNC(C)(C)C)c1 (stereo unspecified) [Bambuterol HCl] | 0.701 | 0.719 | 1.13 | 1.12 | 0.521 | 1.48
CN(C)Cc1c[nH]c2ccccc12 [Gramine] | 1.2 | 0.885 | 1.29 | 0.772 | 0.674 | 1.45
C[C@H]1O[C@H](O[C@H]2[C@H](O)[C@@H](O)[C@@H](O)[C@H](O)[C@@H]2O)[C@@H](N)C[C@@H]1NC(=N)C(=O)O [Kasugamycin hydrochloride] | 1.08 | 0.816 | 0.855 | 1.2 | 0.528 | 0.934
C[C@]12CC[C@H](O)CC1=CC[C@@H]1[C@@H]2CC[C@]2(C)C(=O)CC[C@@H]12 [Dehydroepiandrosterone (DHEA)] | 0.908 | 0.827 | 1.46 | 1.11 | 1.12 | 1.16
CN1[C@H]2C[C@H](OC(=O)[C@H](CO)c3ccccc3)C[C@@H]1[C@@H](O)C2 [Anisodamine Hydrobromide] | 0.645 | 0.397 | 2.62 | 1.12 | 0.513 | 0.688
COc1cc2c(c(OC)c1OC)-c1ccc(OC)c(=O)cc1[C@@H](NC(C)=O)CC2 [Colchicine] | 3.12 | 3.04 | 4.54 | 2.88 | 3.8 | 3.18
